Screening results from PubChem BioAssay.
Compounds with a hit are over-represented: about 3.2% of the library has one in this group of screens.
MEKK3 PB1 HTS: raises or lowers MEK5 binding to the human MEKK3 PB1 domain | Q99759 | bead-based flow cytometry, Alexa488-MEK5 binding to MEKK3; actives lie on both sides; 0 = blocked by unlabeled MEK5, 100 = vehicle | binding response (% of control), % at 10 µM | 290,000 tested, 1.4% active;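 active = binding response more than 3 SD above or below the average of its plate-row segment, actives on both sides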;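 also: Alexa488 bead fluorescence after subtracting the streptavidin-only scavenger bead signal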
MEKK2wt PB1 HTS: raises or lowers MEK5 binding to wildtype human MEKK2 PB1 domain | Q9Y2U5 | bead flow cytometry, Alexa488-MEK5 binding to MEKK2 WT; actives lie on both sides | binding response (% of control), % at 10 µM | 290,000 tested, 1.1% active; in the data active = binding response below about 67% or above about 130%
NRP1-CendR mod: alters CendR peptide binding to human NRP-1; O14786; FAM-RPARPAR peptide binding to NRP-1, fluorescence polarization; inhibition, % at 25 µM; 360,000 tested, 0.85% active; AID 602438;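 active = inhibition or corrected inhibition above about 18%, plus a signal ratio from 0.5 to 1.5, limit read from the data, passing the limit was not always enough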
Target sequence (O14786 whole entry, looked up): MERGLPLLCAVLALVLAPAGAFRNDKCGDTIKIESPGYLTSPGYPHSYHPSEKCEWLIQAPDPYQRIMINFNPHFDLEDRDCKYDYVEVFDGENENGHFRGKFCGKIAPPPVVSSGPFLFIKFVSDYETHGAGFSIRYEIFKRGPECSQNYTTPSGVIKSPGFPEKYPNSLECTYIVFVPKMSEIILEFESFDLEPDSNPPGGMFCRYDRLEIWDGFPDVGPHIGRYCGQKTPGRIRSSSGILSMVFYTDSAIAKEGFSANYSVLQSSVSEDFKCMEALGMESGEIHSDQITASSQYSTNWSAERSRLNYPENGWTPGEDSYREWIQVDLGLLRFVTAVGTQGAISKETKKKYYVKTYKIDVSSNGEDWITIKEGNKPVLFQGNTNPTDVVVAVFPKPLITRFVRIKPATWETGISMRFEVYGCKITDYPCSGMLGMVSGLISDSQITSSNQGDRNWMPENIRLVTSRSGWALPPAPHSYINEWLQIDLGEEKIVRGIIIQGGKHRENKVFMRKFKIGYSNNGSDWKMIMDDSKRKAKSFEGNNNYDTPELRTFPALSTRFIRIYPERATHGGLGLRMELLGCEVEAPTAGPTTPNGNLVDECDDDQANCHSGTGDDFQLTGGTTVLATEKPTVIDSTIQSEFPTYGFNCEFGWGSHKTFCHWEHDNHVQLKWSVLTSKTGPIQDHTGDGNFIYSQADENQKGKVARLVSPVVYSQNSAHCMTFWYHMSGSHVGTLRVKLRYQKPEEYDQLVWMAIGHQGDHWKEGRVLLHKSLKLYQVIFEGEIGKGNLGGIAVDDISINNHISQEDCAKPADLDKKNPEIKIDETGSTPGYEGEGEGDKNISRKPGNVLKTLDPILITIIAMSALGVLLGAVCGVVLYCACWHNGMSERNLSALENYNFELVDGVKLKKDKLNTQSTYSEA
MEKK2 mut-MEK5: signal of MEK5 binding to mutant human MEKK2 PB1 domain; bead flow cytometry, Alexa488-MEK5 binding to MEKK2 mutant; percent response, % at 10 µM; 290,000 tested, 0.35% active; AID 1530; in the data active = percent response above about 24%, passing the limit was not always enough
SKN-1 inh: blocks SKN-1 activity in C. elegans. C. elegans VP596 Pgst-4::GFP/RFP ratio, acrylamide-induced, 24 h. inhibition, % at 21.8 µM. 360,000 tested, 0.49% active. AID 624304;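 active = interference check ratio from 0.5 to 1.5 plus GFP to RFP signal ratio inhibition reaching or exceeding a fixed threshold, cut at about 30% in these data, passing the limit was not always enough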
MEKK2wt confirm: raises or lowers MEK5 binding to wildtype human MEKK2, retest. bead flow cytometry, Alexa488-MEK5 binding to MEKK2 WT; actives lie on both sides. AID 1892. binding response (% of control), % at 10 µM. 5,900 tested, 2.4% active. shares compounds with MEKK3 PB1 HTS; in the data active = binding response below about 16% or above about 210%; inactive = in between
MEKK2mut-MEK5: signal of MEK5 binding to mutant human MEKK2, retest; bead flow cytometry, Alexa488-MEK5 binding to MEKK2 mutant; 5,900 tested, 2% active; shares compounds with MEKK3 PB1 HTS; AID 1893; percent response, % at 10 µM; in the data active = percent response mostly above about 71%, no sharp cut-off; inactive = mostly below about 38%;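 also: higher means compound restores mutant binding toward wildtype level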
MEKK3 confirm: confirmation of inhibitors of MEK5 binding to human MEKK3; shares compounds with MEKK3 PB1 HTS; bead flow cytometry, Alexa488-MEK5 binding to MEKK3; stronger effect = lower value; binding response (% of control), % at 10 µM; 5,900 tested, 1.8% active; AID 1894;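 active = binding response below 72% of control, or above a set upper limit, though filed actives all read lower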
Large screens that a line does not name were inactive (follow-up assays come after a bar, where shown); ! = repeats disagree; [ ] = dose if it differs, or a comment.

COc1ccccc1-c1cc2c(c3c1ccn3C)C1CCC2C1 (stereo not drawn)	none (no result: MEKK3 PB1 HTS, MEKK2wt PB1 HTS, MEKK2 mut-MEK5)
O=C(CSc1ccccc1C(=O)NCc1ccccc1)NC1CCCCCCC1	MEKK3 PB1 HTS 131 | MEKK2wt confirm inactive | MEKK2mut-MEK5 inactive | MEKK3 confirm inactive
O=C(O)COc1ccccc1/C=N/NC(=O)CSc1nc2ccccc2n1Cc1ccc(Cl)cc1	MEKK3 PB1 HTS 50[inhibitor] | MEKK2wt confirm inactive | MEKK2mut-MEK5 inactive | MEKK3 confirm inactive
Cc1cn([C@H]2C[C@H](O)[C@@H](CNCc3cnc(N4CCOCC4)s3)O2)c(=O)[nH]c1=O	none (no result: MEKK3 PB1 HTS, MEKK2wt PB1 HTS, MEKK2 mut-MEK5)
CC1C(=O)Nc2ccc(S(=O)(=O)N3CCCCCC3)cc21 (stereo not drawn)	none (no result: MEKK3 PB1 HTS, MEKK2wt PB1 HTS, MEKK2 mut-MEK5)
CC12CCC(C(=O)N(CC(O)CN3CCCCC3)C1=O)C2(C)C (stereo not drawn)	none (no result: MEKK3 PB1 HTS, MEKK2wt PB1 HTS, MEKK2 mut-MEK5)
CCN(CC)S(=O)(=O)c1ccc(O)c(NC(=O)COc2ccc(S(=O)(=O)N3CCOCC3)cc2)c1	none (no result: MEKK3 PB1 HTS, MEKK2wt PB1 HTS, MEKK2 mut-MEK5)
CSCCC(C(=O)Nc1c(C)cccc1C)n1c(COc2ccc(C)cc2)nc2ccccc21 (stereo not drawn)	none (no result: MEKK3 PB1 HTS, MEKK2wt PB1 HTS, MEKK2 mut-MEK5)
COc1cc(/C=N/NC(=O)C2(O)c3ccccc3-c3ccccc32)ccc1O	MEKK3 PB1 HTS 148 | MEKK2wt confirm inactive | MEKK2mut-MEK5 inactive | MEKK3 confirm inactive
COc1ccc(C(=O)Nc2ccc(NC(=O)c3cccs3)c(OC)c2)cc1Cl	none
COc1ccc(C(=O)NNC(=O)c2ccc(C(C)(C)C)cc2)cc1	MEKK3 PB1 HTS 1.0[inhibitor], MEKK2wt PB1 HTS 2.0[inhibitor] | MEKK2wt confirm inactive | MEKK2mut-MEK5 inactive | MEKK3 confirm inactive
Cc1nc2c3cc(F)ccc3n(Cc3ccc(F)cc3)c2s1	MEKK3 PB1 HTS 144 | MEKK2wt confirm inactive | MEKK2mut-MEK5 inactive | MEKK3 confirm inactive
COc1ccccc1C(c1nnnn1CC1CCCO1)N1CCC(C(N)=O)CC1 (stereo not drawn)	MEKK3 PB1 HTS 74[inhibitor] | MEKK2wt confirm inactive | MEKK2mut-MEK5 inactive | MEKK3 confirm inactive
CCOc1ccc(C(c2c(NC(=O)c3ccccc3)sc(C)c2C)N2CCN(C)CC2)cc1 (stereo not drawn)	none
CC(C)COC(=O)N1CCCCC1c1cc(C(=O)NCc2cccnc2)no1 (stereo not drawn)	none (no result: MEKK3 PB1 HTS, MEKK2wt PB1 HTS, MEKK2 mut-MEK5)
CS(=O)(=O)N(CC(=O)Nc1ccccc1C(=O)N1CCOCC1)c1ccc(Cl)cc1	MEKK3 PB1 HTS 44[inhibitor], MEKK2wt PB1 HTS 43[inhibitor] | MEKK2wt confirm inactive | MEKK2mut-MEK5 inactive | MEKK3 confirm inactive
Cc1c(C(=O)NCc2ccccc2)oc2ccc(S(=O)(=O)N3CCCC3)cc12	none
COc1ccc(CNC(=S)Nc2ccc3nc(N4CCOCC4)cc(C)c3c2)cc1	none
Cc1cccc(CSc2nc3c(c(=O)[nH]2)CCC3)c1	MEKK3 PB1 HTS 134 | MEKK2wt confirm inactive | MEKK2mut-MEK5 inactive | MEKK3 confirm inactive
CCN(CC)CCN1C(=O)C(O)=C(C(=O)c2cc3cccc(OC)c3o2)C1c1ccc(F)cc1 (stereo not drawn)	none
C[C@H]1CN([C@@H](C)CO)C(=O)CCCn2nncc2CO[C@@H]1CN(C)C(=O)NC1CCCCC1	none (no result: MEKK3 PB1 HTS, MEKK2wt PB1 HTS, MEKK2 mut-MEK5)
CC1(C(=O)Nc2ccc3c(c2)OCCO3)CN(S(C)(=O)=O)CC(=O)N1CCCn1ccnc1 (stereo not drawn)	none (no result: MEKK3 PB1 HTS, MEKK2wt PB1 HTS, MEKK2 mut-MEK5)
CCOC(=O)c1sc2cc([N+](=O)[O-])cc(SCC(C)C)c2c1N	MEKK2wt PB1 HTS 16, MEKK2 mut-MEK5 28 | MEKK2wt confirm inactive | MEKK2mut-MEK5 inactive | MEKK3 confirm inactive
CC(C)(C)n1nnnc1C(c1ccccc1)N1CCN(C/C=C/c2ccccc2)CC1 (stereo not drawn)	none (no result: MEKK3 PB1 HTS, MEKK2wt PB1 HTS, MEKK2 mut-MEK5)
O=C(NCC1CCCO1)C1CCCN1C(=O)Nc1ccc(Cl)c(Cl)c1 (stereo not drawn)	MEKK3 PB1 HTS 4.0[inhibitor], MEKK2wt PB1 HTS 5.0[inhibitor] | MEKK2wt confirm inactive | MEKK2mut-MEK5 inactive | MEKK3 confirm inactive
O=C(Cn1cc[n+](CC(=O)c2ccccc2)c1)c1ccccc1	none
O=C(CSc1ccccc1C(=O)NCc1ccccc1)NC12CC3CC(CC(C3)C1)C2	MEKK3 PB1 HTS 134 | MEKK2wt confirm inactive | MEKK2mut-MEK5 inactive | MEKK3 confirm inactive
COc1cc(/C=N/NC(=O)COc2ccccc2[N+](=O)[O-])ccc1OC(=O)c1ccco1	none
COC(=O)c1ccc(C(=O)N2CCCC(CNC(=O)c3ccccc3Cl)C2)cc1 (stereo not drawn)	none
O=[N+]([O-])c1ccc(O)c(C=Nc2ccc3oc(Cc4ccc(Cl)cc4)nc3c2)c1	MEKK3 PB1 HTS 134, MEKK2 mut-MEK5 174 (no result: NRP1-CendR mod, SKN-1 inh) | MEKK2wt confirm inactive | MEKK2mut-MEK5 inactive | MEKK3 confirm inactive
O=C1OC(Cc2ccccc2)(c2ccccc2)c2ccccc21 (stereo not drawn)	none (no result: MEKK3 PB1 HTS, MEKK2wt PB1 HTS, MEKK2 mut-MEK5)
O=C(Nc1ccc(Cl)cc1)NC1CCCCC1Cc1ccco1 (stereo not drawn)	MEKK3 PB1 HTS 69.0[inhibitor], MEKK2wt PB1 HTS 46.0[inhibitor] | MEKK2wt confirm inactive | MEKK2mut-MEK5 inactive | MEKK3 confirm inactive
Cc1ccc(S(=O)(=O)Nc2ccccc2N=Cc2ccc([N+](=O)[O-])cc2[N+](=O)[O-])cc1	none (no result: MEKK3 PB1 HTS, MEKK2wt PB1 HTS, MEKK2 mut-MEK5)
FC(F)(F)c1cc(-c2ccco2)nc(NCc2cccs2)n1	MEKK3 PB1 HTS 122.0 | MEKK2wt confirm inactive | MEKK2mut-MEK5 inactive | MEKK3 confirm inactive
CC(C)(C)NC(=O)COC(=O)CNC(=O)c1cc(Cl)cc([N+](=O)[O-])c1	MEKK3 PB1 HTS 131 | MEKK2wt confirm inactive | MEKK2mut-MEK5 inactive | MEKK3 confirm inactive
C=CCc1cccc(/C=N/NC(=O)CCCNc2ccc(C)cc2)c1O	MEKK2wt PB1 HTS 248.0, MEKK2 mut-MEK5 89.0 | MEKK2wt confirm inactive | MEKK2mut-MEK5 inactive | MEKK3 confirm inactive
Cc1cc(=O)c2c(C)ccc(C)c2[nH]1	MEKK3 PB1 HTS 74.0[inhibitor] | MEKK2wt confirm inactive | MEKK2mut-MEK5 inactive | MEKK3 confirm inactive
CC/S(=N\S(=O)(=O)c1ccc(C)cc1)c1ccccc1 (stereo not drawn)	none
O=C(NCCCN1CCCC1)c1cc2c(Cl)nc3ccccc3c2s1	MEKK2wt PB1 HTS 142 | MEKK2wt confirm inactive | MEKK2mut-MEK5 inactive | MEKK3 confirm inactive
Cc1cc2nc(-c3ccc(F)cc3)c(Cc3cccc(Cl)c3)n2c(C)c1Br	none (no result: MEKK3 PB1 HTS, MEKK2wt PB1 HTS, MEKK2 mut-MEK5)
CCN1C(=O)C2CCCCN2c2ccc(C(=O)NCCOC)cc21 (stereo not drawn)	none
C(=N\Nc1nc(-c2ccccc2)cs1)/c1cccs1	none
Cc1cccc(NC(=O)c2ccc(NCCc3ccccc3)c([N+](=O)[O-])c2)c1	MEKK3 PB1 HTS 135 | MEKK2wt confirm inactive | MEKK2mut-MEK5 inactive | MEKK3 confirm inactive
CN1CCN(c2ccc(C(F)(F)F)cc2NC(=O)Nc2ccccc2)CC1	MEKK2wt PB1 HTS 150 | MEKK2wt confirm inactive | MEKK2mut-MEK5 inactive | MEKK3 confirm inactive
